# Test results: the OligoGym collection
# Biological target: CSGALNACT1
# Test: pooled miR-30 sensor sort-seq; sequence = guide strand
# Conditions: shRNA
# Further: reference of the scale not given here.
row,Sequence,sensor-assay potency score (higher = more potent)
1,TTAAATTTCATAAACTACCAGT,-0.16
2,TTGCTGTGGAGATACTTGCGAT,-1.14
3,ATATTGATGAAGTCTGACCGAT,-0.598
4,TATCTCGTGCCTGAACACCAGC,-0.848
5,TATTAGTACAAACCATTCCTTC,-0.885
6,TTGATGTCCAGATCAAACCCAC,-0.21
7,TTGGACTGCATGCACATCTTGT,-0.464
8,TTAAACAATGAGTTTACTGTGA,-0.267
9,TTAGCTGTGCAATACCACCTTC,-0.0505

# Biological target: CSTF3
# Test: as above
# Conditions: shRNA
row,Sequence,sensor-assay potency score (higher = more potent)
1,TTTGTTTCCAAGAACCTTGTAA,0.432
2,TACTGCATTACTTTCCACGGGG,0.0681
3,TAGAGCATAGGTCTGTTCCGTA,0.181
4,TTCTGGTATCTTCTCTTGCTTT,-0.975
5,TTTAGCTAAATGAATATTGATA,-0.643
6,TTTCTTTGTAACTTGGTAGTTT,-0.139
7,TTTGCTTAGAGCATAGGTCTGT,0.755
8,TTCATCTGAATCCTCGTTGGGC,0.448
9,TTTTCTATCCACTTCATCTTTC,-0.135
10,TTCCATTCCAATTTTATCCAGT,-0.0677
11,TTCTTCTTCAATAAAGTGCTTA,-0.0244
12,TTGAATGCTGTAAACCGTCTTT,-0.262
13,TTGTTTTTTCTCAAGAACCATG,-1.15
14,TTATTCTTTGATTTTCTGCATA,-0.891
15,TAGCTGCTAGCTTAGCACGGGA,-0.406
16,TATAGAAGGAGCTACAACTGGG,0.225
17,TTTGTCTATAGGTTGATTCTGT,-0.133
18,TTGGTATCTTGCATCTTCGGAA,-0.546
19,TACTTGTTATAGTCTCTCCAGA,-0.878
20,TAAATCAATGTGCAAAACCTTC,-1.01
21,TCGGATTAACACAACCTCGTTG,-0.511
22,TTGATCATCGGATTAACACAAC,-0.951
23,TTTGGTATCTTGCATCTTCGGA,-0.026
24,TGAACTTGTATCTATCTACTAG,-0.0129

# Biological target: CT47A1
# Test: as above
# Conditions: shRNA
row,Sequence,sensor-assay potency score (higher = more potent)
1,TTCCTCGCCTGCAGCATCTTGG,-0.775
2,TGTTTTCTGCATCCTTCTCTTT,-1.05
3,TGCATCCTTCTCTTTTTCTTGT,-0.624
4,TTGTTTTCTGCATCCTTCTCTT,-0.0876
5,TTCTCTATGAGGATGTGGTCGT,0.0532
6,TTCTTCACCTTGTTTTCTGCAT,-0.231
